High-throughput results from PubChem.
Rows were chosen to be rich in hits. Some 7% of all compounds tested hit in one or more screens of this group.
ADAM17 inh – inhibitors of human ADAM17; recombinant ADAM17, EDANS/DABCYL FRET peptide cleavage; actives 0.83% (n = 370,000); P78536; AID 720648; inhibition, % at 6.95 µM;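 active = inhibition above the mean of compounds lying between control limits plus 3 SD, set per campaign, cut at about 8.5% in these data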
ADAM10 inh – inhibitors of human ADAM10; O14672; recombinant ADAM10, EDANS/DABCYL FRET peptide cleavage, 3 h; inhibition, % at 7 µM; actives 0.62% (n = 370,000); AID 720582;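 active = inhibition above a per-campaign cutoff equal to the mean of compounds falling between control-based bounds plus 3 SD, cut at about 20% in these data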
AHR activator – human AHR activation. actives 2.5% (n = 320,000). AHR-responsive luciferase reporter cells, luminescence. P35869. AID 2796. activation, % at 5 µM; in the data active = activation above about 47%
proKLK7 act – activates the human kallikrein-7 zymogen. P49862. purified proKLK7, EDANS-DABCYL substrate fluorescence; 100% is mature enzyme control, 0% vehicle. activation, % at 7 µM. actives 0.9% (n = 370,000). AID 652039;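 active = activation above the mean of all tested compounds plus 3 SD, computed per campaign excluding outliers beyond control limits, cut at about 13% in these data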
Target sequence (P49862 whole entry, looked up): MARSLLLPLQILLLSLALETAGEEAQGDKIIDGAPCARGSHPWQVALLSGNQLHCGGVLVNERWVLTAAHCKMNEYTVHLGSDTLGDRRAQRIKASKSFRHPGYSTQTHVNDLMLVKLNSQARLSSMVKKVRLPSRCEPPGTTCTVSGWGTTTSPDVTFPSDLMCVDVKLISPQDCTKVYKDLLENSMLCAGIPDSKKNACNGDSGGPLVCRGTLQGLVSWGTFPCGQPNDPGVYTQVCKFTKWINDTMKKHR
GRIN3A LBD mod – NR3A (human) ligand-binding domain modulation; NR3A LBD differential scanning fluorimetry, Tm shift; 0% = protein alone, 100% = glycine-bound protein; Tm shift relative to glycine control, % at 25 µM; actives 2.5% (n = 340,000); AID 1259313;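 active = melting temperature shift of at least 10% of the positive control shift, at one fixed dose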
rCAG binder – r(CAG) repeat RNA binding; TO-PRO-1 dye displacement fluorescence; inhibition, % at 3 µM; actives 1.3% (n = 370,000); AID 651821;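 active = inhibition above the plate cutoff, the mean of all test compounds on that plate plus 3 SD, cut at about 35% in these data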;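 note: higher means more dye released from RNA so lower well fluorescence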
KLK7 act conf – proKLK7 activation, confirmation; actives 68% (n = 3,200); activation, % at 7 µM; purified proKLK7, EDANS-DABCYL substrate fluorescence; scaled: vehicle 0, mature enzyme 100; shares compounds with proKLK7 act;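 active = activation, as change over the incubation, above the mean of all tested compounds plus 3 SD, cut at about 13% in these data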
EDANS-DABCYL int – fluorescence interference counter-screen for KLK7 activators; activation, % at 7 µM; actives 80% (n = 3,200); shares compounds with proKLK7 act; EDANS-DABCYL substrate fluorescence interference, no enzyme, 4 h; solvent 0%, active enzyme control 100%;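 active = activation above the all-compound mean plus 3 SD, ignoring values outside control-based bounds, cut at about 4.8% in these data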;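 note: value is the 4 h activation minus the activation read at time zero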
EDANS interf – optically interferes with EDANS-DABCYL fluorescence, kallikrein-7 activator counter-screen | shares compounds with proKLK7 act | EDANS-DABCYL peptide fluorescence interference, no enzyme | EC50, µM | actives 20% (n = 250) | AID 720493;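 active = compounds that raise the fluorescence signal in this interference counterscreen, with EC50 at or below 10 µM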;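 note: intact quenched peptide substrate alone read at 355 nm excitation and 520 nm emission; signal is fluorescence gain from T0 to T4 after four hours at room temperature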
ADAM10 confirm – confirmation of inhibitors of human ADAM10 | shares compounds with ADAM10 inh | ADAM10 QFRET peptide cleavage, EDANS fluorescence | inhibition, % at 6.95 µM | actives 1% (n = 2,100);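 active = inhibition above about 20% chosen separately for each screening run, limit read from the data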
ADAM17 ctr – counter-screen for ADAM10 exosite inhibitors: inhibitors of human ADAM17. AID 743214. inhibition, % at 6.95 µM. actives 0.5% (n = 2,100). shares compounds with ADAM10 inh. ADAM17 QFRET peptide cleavage, EDANS fluorescence;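 active = mean triplicate inhibition above the solvent-only control wells' mean plus 3 SD, cut at about 12% in these data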
ADAM10 counter – counter-screen for ADAM17 exosite inhibitors: inhibitors of human ADAM10 | shares compounds with ADAM17 inh | recombinant ADAM10, EDANS/DABCYL FRET peptide cleavage, 3 h | inhibition, % at 6.95 µM | actives 47% (n = 2,900);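 active = mean inhibition over the triplicate runs exceeds the activity threshold set in the earlier primary screen, cut at about 20% in these data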
ADAM17 confirm – confirmation of inhibitors of human ADAM17; inhibition, % at 6.95 µM; shares compounds with ADAM17 inh; recombinant ADAM17, EDANS/DABCYL QFRET peptide cleavage; AID 743257; actives 65% (n = 2,900);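 active = mean inhibition across replicates above the hit cutoff set in the primary screen, cut at about 8.5% in these data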
Numbers stand for hits; . = inactive; / = no result given.

SMILES	ADAM17 inh	ADAM10 inh	AHR activator	proKLK7 act	GRIN3A LBD mod	rCAG binder	ADAM10 confirm	ADAM17 ctr	others
COc1ccc(CCNC(=O)c2cc3c(=O)n4ccccc4nc3n(CCCN3CCOCC3)c2=N)cc1OC	.	.	.	.	.	.	/	/
CCN1CCN(C(=O)c2cc3c(=O)n4ccccc4nc3s2)CC1	.	.	.	55	.	.	/	/	KLK7 act conf=44;EDANS-DABCYL int=57
CCOC(=O)CC1(CC(=O)OCC)NC(=O)c2c(C)sc(C(=O)OCC)c2N1	.	.	.	13.1	.	.	/	/	KLK7 act conf=.;EDANS-DABCYL int=4.3
COc1cccc(CNC(=O)[C@H]2CCCN2C(=O)[C@H]2CCCN2C(=O)c2ccc(C)c(C)c2)c1	.	.	/	.	/	.	/	/
COC(=O)C1CN(Cc2ccc(C)cc2)CCS(=O)(=O)N1Cc1cn(Cc2ccc(F)cc2)nn1 (centres undefined)	.	.	/	.	/	.	/	/
O=C(CSc1nc(-c2ccccc2)nc2c1Cc1ccccc1O2)Nc1ccccc1	/	/	.	/	/	/	/	/
Cc1ccc(S(=O)(=O)N2CCOCC2)cc1C(=O)OCC(=O)c1c(N)n(C)c(=O)n(C)c1=O	.	.	.	.	.	.	/	/
C[C@H](NC(=O)c1nc[nH]c1C(=O)N[C@@H](Cc1ccccc1)C(=O)OC(C)(C)C)C(=O)OC(C)(C)C	10.0	22	.	.	.	.	.	.	ADAM10 counter=50;ADAM17 confirm=24
Cc1ccc(NC(=O)[C@H]2CC(=O)O[C@@H]2c2ccccc2)cc1C	.	.	/	.	/	.	/	/
Cc1oc2cc3oc(=O)c(CCC(=O)NCCCC(=O)O)c(C)c3cc2c1C	.	.	.	14	.	.	/	/	KLK7 act conf=24;EDANS-DABCYL int=22
CC(C)C[C@H](NC(=O)c1nc[nH]c1C(=O)NCC(=O)OC(C)(C)C)C(=O)OC(C)(C)C	13	26	.	.	.	.	.	.	ADAM10 counter=30;ADAM17 confirm=15
CCS(=O)(=O)Nc1ccc2c(c1)C(=O)N(C)[C@@H]1CC[C@H](CC(=O)N[C@@H]3CCN(Cc4ccccc4)C3)O[C@H]1CO2	.	.	/	.	/	.	/	/
CCN(C[C@H]1N[C@@](C)(C(=O)OC)[C@H]2C(=O)N(Cc3ccccc3)C(=O)[C@@H]12)S(=O)(=O)c1ccc(F)cc1	.	.	.	.	.	.	/	/
Cc1ccc(S(=O)(=O)Nc2ccc(C(OC(=O)c3ccccc3[N+](=O)[O-])(C(F)(F)F)C(F)(F)F)cc2)cc1	10	22	.	.	.	.	.	.	ADAM10 counter=47;ADAM17 confirm=27
COCCn1c(=NC(=O)CCS(=O)(=O)c2ccccc2)sc2cc(C(=O)OC)ccc21	.	.	.	.	.	.	/	/
NNC(=O)c1cc(-c2ccco2)[nH]n1	.	.	.	.	.	.	/	/
COCCNC(=O)/C(C#N)=C/c1c(N2CCN(c3ccccc3)CC2)nc2c(C)cccn2c1=O	.	.	.	.	.	.	/	/
CCOC(=O)[C@]12CCCC3=C1N(CCC3)C(=O)[C@@H](CC(=O)NCCC(C)C)C2	.	.	/	.	/	.	/	/
O=C(COC(=O)CCc1nc2ccccc2s1)Nc1ccc(Cl)cn1	.	24	.	.	.	.	.	.
O=C1OC(c2ccc(F)cc2)=C/C1=C\c1ccc([N+](=O)[O-])o1	/	/	.	/	/	/	/	/
CC1(Cc2ccc(C(F)(F)F)o2)C(=O)Nc2cc(-c3ccc(F)cc3F)ccc21 (centres undefined)	12.8	44.6	/	.	/	.	.	.	ADAM10 counter=44.2;ADAM17 confirm=23.5
Cc1ccccc1CN1CCC(CNC(=O)C2CCCN(c3ncnc4c3nc3n4CCCCC3)C2)CC1 (centres undefined)	.	.	.	.	.	.	/	/
Nc1ccc(-c2nc3cc(N)ccc3o2)cc1	.	.	.	55	.	.	/	/	KLK7 act conf=65;EDANS-DABCYL int=75
Cc1cc(NC(=O)Nc2ccccc2Cl)no1	.	.	.	.	.	.	/	/
COc1ccc(CCNC(=O)CSc2nc(N)c(C#N)c(-c3cccs3)c2C#N)cc1OC	8.9	.	.	22	.	.	/	/	KLK7 act conf=35;EDANS-DABCYL int=41;ADAM10 counter=.;ADAM17 confirm=.
SMILES	ADAM17 inh	ADAM10 inh	AHR activator	proKLK7 act	GRIN3A LBD mod	rCAG binder	ADAM10 confirm	ADAM17 ctr	others
O=C(c1noc2c1CCCCC2)N1CCN(C(c2ccccc2)c2ccccc2)CC1	.	.	/	.	.	.	/	/
CC(=O)Nc1ccccc1N(CC(O)Cn1c2ccccc2c2ccccc21)S(=O)(=O)c1ccc(C)cc1 (centres undefined)	12.9	24.9	.	.	12.6	.	.	.	ADAM10 counter=37.7;ADAM17 confirm=23.3
COc1ccc(OC)c(-c2nnc3n2N=C(c2ccc(OC)c(OC4CCCC4)c2)CS3)c1	17	31	.	.	.	.	.	.	ADAM10 counter=.;ADAM17 confirm=.
CC(C)(C)c1ccc(-c2nnc(SCC(=O)Nc3cccc4ccccc34)n2Cc2ccco2)cc1	9.2	19.8	/	.	/	.	.	.	ADAM10 counter=35.8;ADAM17 confirm=16.9
CN1C2=N[C@@H](c3ccccc3)CC(=O)N2/C(=C\c2ccccc2)[C@H]1c1ccccc1	.	.	/	/	/	/	/	/
C[C@@H]1CCCCO[C@H](CN(C)C(=O)C2CCCCC2)[C@@H](C)CN([C@H](C)CO)C(=O)c2cc(NS(=O)(=O)c3cccs3)ccc2O1	.	.	/	.	/	.	/	/
COC(=O)[C@]12C[C@H](CC(=O)NCc3cccc4ccccc34)C(=O)N(Cc3ccco3)C1=C[C@H](C(C)(C)C)O[C@@H]2C	9.4	24	/	.	/	.	.	.	ADAM10 counter=32;ADAM17 confirm=15
CC(C)C1Oc2cc3oc(=O)ccc3cc2C1=O (centres undefined)	.	.	.	35	.	.	/	/	KLK7 act conf=29;EDANS-DABCYL int=27
O=C(NC1CCC1)c1ccc(C#CC2CC2)c[n+]1[O-]	.	.	/	.	/	.	/	/
COC(=O)[C@]12C[C@H](CC(=O)NCc3ccc(OC)c(OC)c3)C(=O)N(Cc3ccc(Cl)cc3Cl)C1=C[C@H](COCc1ccccc1)O[C@@H]2C	.	.	/	.	/	.	/	/
OCCNc1nc(Nc2ccccc2Oc2ccccc2)nc(N2CCCC2)n1	12	27	.	.	.	.	.	.	ADAM10 counter=21;ADAM17 confirm=13
CCOc1ccc(/C=C(\C)C(=O)c2c(C)cc(C)[nH]c2=O)cc1	.	20	.	28	.	.	.	.	KLK7 act conf=.;EDANS-DABCYL int=.
COCCCNC(=O)c1cccc2c(-c3ccnn3C)coc12	.	.	/	.	/	.	/	/
Cn1c(=O)c2[nH]c(-c3ccccc3)c(O)c2n(C)c1=O	.	.	.	17	12	.	/	/	KLK7 act conf=41;EDANS-DABCYL int=40
O=C(NCCO)c1cccc(-c2cnc3cccnn23)c1	.	.	/	54	/	.	/	/	KLK7 act conf=38;EDANS-DABCYL int=37
COCCCNc1nc2c(-c3ccc(C)cc3)nnn2c2ccccc12	.	.	.	.	.	.	/	/
